The supplement of paper PMC10849652
Of roughly 7,900 targets only a part is listed; those with a hit were picked by preference. About 0.6% of all pairs of compound and target were hits. Values without a mark were called inactive.

Experiments:
Assay in all cases: log2 fold change, soluble protein after heating vs DMSO (PISA); higher = thermal stabilisation; K562 cells, 10 uM, 30 min; active = over 0.2 and 3.5 SD of the protein, either way, in both replicates (recomputed)
saracatinib = compound: CN1CCN(CCOc2cc(OC3CCOCC3)c3c(Nc4c(Cl)ccc5c4OCO5)ncnc3c2)CC1 [saracatinib]
How it was run: (§1)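 For each measurement, 10 μM compound was applied for 30 min to K562 cells at 2×10^6 cells/mL. Aliquots were heated for 3 min across 48°C-58°C, pooled, and extracted in PBS with 0.5% NP-40 at 4°C; the supernatant after 21,000xg for 90 min was soluble protein. This was quantified by TMTpro 16plex LC-MS/MS with channel sums equalised, and thermal stability was reported relative to control samples from duplicates, on a log2 fold-change scale.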

sotrastaurin = compound: CN1CCN(c2nc(C3=C(c4c[nH]c5ccccc45)C(=O)NC3=O)c3ccccc3n2)CC1 [sotrastaurin]
How it was run: as §1

alvocidib = compound: CN1CC[C@H](c2c(O)cc(O)c3c(=O)cc(-c4ccccc4Cl)oc23)[C@H](O)C1 [alvocidib]
How it was run: as §1

Tubastatin A = compound: CN1CCc2c(c3ccccc3n2Cc2ccc(C(=O)NO)cc2)C1 [Tubastatin A]
How it was run: as §1

[1] = compound: CNC(=O)C1=CC=CC=C1NC2=NC(=NC=C2Cl)NC3=C(C=C(C=C3)N4CCOCC4)OC
How it was run: as §1

defactinib = compound: CNC(=O)c1ccc(Nc2ncc(C(F)(F)F)c(NCc3nccnc3N(C)S(C)(=O)=O)n2)cc1 [defactinib]
How it was run: as §1

rucaparib = compound: CNCc1ccc(-c2[nH]c3cc(F)cc4c3c2CCNC4=O)cc1 [rucaparib]
How it was run: as §1

[2] = compound: CNc1nc(-c2ccc3c(N)n[nH]c3c2)cc(N2C[C@@H](C(=O)NC3CCCCC3)CC[C@H]2C)n1
How it was run: as §1

encorafenib = compound: COC(=O)N[C@@H](C)CNc1nccc(-c2cn(C(C)C)nc2-c2cc(Cl)cc(NS(C)(=O)=O)c2F)n1 [encorafenib]
How it was run: as §1

[3] = compound: COC(=O)[C@H](CCSC)NC(=O)C1=C(C=C(C=C1)NC[C@H](CS)N)C2=CC=CC=C2
How it was run: as §1

[4] = compound: COC1=CC=C(C=C1)CN2C=CC3=C2C=C(C=C3)C(=O)NO
How it was run: as §1

filanesib = compound: CON(C)C(=O)N1N=C(c2cc(F)ccc2F)S[C@@]1(CCCN)c1ccccc1 [filanesib]
How it was run: as §1

zotarolimus = compound: CO[C@H]1C[C@@H]2CC[C@@H](C)[C@@](O)(O2)C(=O)C(=O)N2CCCC[C@H]2C(=O)O[C@H]([C@H](C)C[C@@H]2CC[C@H](n3cnnn3)[C@H](OC)C2)CC(=O)[C@H](C)/C=C(\C)[C@@H](O)[C@@H](OC)C(=O)[C@H](C)C[C@H](C)/C=C/C=C/C=C/1C [zotarolimus]
How it was run: as §1

idasanutlin = compound: COc1cc(C(=O)O)ccc1NC(=O)[C@@H]1N[C@@H](CC(C)(C)C)[C@](C#N)(c2ccc(Cl)cc2F)[C@H]1c1cccc(Cl)c1F [idasanutlin]
How it was run: as §1

alisertib = compound: COc1cc(Nc2ncc3c(n2)-c2ccc(Cl)cc2C(c2c(F)cccc2OC)=NC3)ccc1C(=O)O [alisertib]
How it was run: as §1

[5] = compound: COc1cc2nc(-c3cc(F)ccc3O)nc(N[C@@H]3CNC[C@H]3C(C)(C)O)c2cc1OC
How it was run: as §1

gefitinib = compound: COc1cc2ncnc(Nc3ccc(F)c(Cl)c3)c2cc1OCCCN1CCOCC1 [gefitinib]
How it was run: as §1

[6] = compound: COc1cccc2cc(-c3nc([C@H]4CC[C@H](C(=O)O)CC4)n4ncnc(N)c34)[nH]c12
How it was run: as §1

lapatinib = compound: CS(=O)(=O)CCNCc1ccc(-c2ccc3ncnc(Nc4ccc(OCc5cccc(F)c5)c(Cl)c4)c3c2)o1 [lapatinib]
How it was run: as §1

pictilisib = compound: CS(=O)(=O)N1CCN(Cc2cc3nc(-c4cccc5[nH]ncc45)nc(N4CCOCC4)c3s2)CC1 [pictilisib]
How it was run: as §1

Sequence of UniProt Q9BZF1 (Q9BZF1 whole entry, looked up): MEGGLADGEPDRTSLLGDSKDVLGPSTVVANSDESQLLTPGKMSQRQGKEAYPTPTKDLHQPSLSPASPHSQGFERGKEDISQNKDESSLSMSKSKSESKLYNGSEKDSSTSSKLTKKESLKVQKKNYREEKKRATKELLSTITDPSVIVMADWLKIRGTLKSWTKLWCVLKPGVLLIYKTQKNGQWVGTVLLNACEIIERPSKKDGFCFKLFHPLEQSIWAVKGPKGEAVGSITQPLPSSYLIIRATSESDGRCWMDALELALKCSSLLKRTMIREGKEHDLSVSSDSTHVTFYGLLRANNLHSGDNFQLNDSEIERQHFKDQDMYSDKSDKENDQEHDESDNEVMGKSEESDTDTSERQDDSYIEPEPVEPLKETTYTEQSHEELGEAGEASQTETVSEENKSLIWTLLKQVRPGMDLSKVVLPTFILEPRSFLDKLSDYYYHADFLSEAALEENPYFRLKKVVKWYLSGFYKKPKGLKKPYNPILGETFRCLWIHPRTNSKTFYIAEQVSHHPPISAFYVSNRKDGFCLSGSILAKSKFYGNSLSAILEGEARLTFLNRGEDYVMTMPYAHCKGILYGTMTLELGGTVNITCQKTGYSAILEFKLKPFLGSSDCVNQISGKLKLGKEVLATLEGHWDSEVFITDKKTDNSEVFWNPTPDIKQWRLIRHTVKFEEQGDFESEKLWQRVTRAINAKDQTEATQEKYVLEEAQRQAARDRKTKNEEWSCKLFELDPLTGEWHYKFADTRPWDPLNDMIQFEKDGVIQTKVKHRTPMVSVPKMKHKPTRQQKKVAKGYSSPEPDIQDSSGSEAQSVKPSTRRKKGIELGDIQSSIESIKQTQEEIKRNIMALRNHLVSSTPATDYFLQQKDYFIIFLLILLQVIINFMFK
Sequence of UniProt P03886 (P03886 whole entry, looked up): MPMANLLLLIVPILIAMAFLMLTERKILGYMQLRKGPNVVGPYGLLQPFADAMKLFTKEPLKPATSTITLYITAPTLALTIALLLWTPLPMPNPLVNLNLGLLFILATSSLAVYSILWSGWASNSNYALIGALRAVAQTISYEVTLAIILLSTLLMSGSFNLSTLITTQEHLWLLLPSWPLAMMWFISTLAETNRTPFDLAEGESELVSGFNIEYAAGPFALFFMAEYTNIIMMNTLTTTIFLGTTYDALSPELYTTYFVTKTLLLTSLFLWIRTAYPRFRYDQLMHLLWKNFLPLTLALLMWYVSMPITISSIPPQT
Sequence of UniProt O15118 (O15118 whole entry, looked up): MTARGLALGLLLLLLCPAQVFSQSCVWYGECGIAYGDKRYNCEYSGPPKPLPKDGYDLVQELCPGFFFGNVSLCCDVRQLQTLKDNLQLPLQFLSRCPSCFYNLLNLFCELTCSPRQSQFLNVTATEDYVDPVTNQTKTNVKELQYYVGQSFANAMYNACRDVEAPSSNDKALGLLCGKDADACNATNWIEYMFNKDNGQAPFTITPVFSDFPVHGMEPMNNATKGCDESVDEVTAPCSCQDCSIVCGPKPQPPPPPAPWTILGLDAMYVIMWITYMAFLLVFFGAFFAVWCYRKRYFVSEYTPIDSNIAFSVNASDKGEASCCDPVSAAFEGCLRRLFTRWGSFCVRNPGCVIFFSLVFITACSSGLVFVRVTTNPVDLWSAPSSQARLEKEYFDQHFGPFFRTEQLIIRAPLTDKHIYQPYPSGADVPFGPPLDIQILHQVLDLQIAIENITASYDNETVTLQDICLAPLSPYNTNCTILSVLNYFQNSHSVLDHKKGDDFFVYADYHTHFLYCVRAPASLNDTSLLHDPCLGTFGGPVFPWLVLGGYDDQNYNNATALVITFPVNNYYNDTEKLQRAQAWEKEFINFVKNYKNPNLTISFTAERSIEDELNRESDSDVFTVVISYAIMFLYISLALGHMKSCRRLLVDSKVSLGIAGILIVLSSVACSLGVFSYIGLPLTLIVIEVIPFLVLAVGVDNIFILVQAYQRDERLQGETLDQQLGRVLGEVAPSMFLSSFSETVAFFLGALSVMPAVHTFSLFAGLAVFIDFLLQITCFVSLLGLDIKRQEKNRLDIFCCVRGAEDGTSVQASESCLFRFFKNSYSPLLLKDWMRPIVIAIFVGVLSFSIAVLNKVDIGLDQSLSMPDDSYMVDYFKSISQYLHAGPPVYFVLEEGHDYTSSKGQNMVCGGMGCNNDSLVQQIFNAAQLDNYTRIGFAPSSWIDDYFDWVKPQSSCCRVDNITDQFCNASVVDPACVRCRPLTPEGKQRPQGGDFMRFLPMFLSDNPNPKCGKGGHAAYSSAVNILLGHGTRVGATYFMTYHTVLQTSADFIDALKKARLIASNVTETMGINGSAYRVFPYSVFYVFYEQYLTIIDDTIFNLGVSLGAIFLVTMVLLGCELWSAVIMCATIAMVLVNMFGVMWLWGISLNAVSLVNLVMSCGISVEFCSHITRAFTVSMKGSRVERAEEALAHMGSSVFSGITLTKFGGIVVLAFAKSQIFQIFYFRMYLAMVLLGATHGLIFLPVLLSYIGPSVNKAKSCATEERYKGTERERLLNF
Sequence of UniProt Q8NCF5 (Q8NCF5 whole entry, looked up): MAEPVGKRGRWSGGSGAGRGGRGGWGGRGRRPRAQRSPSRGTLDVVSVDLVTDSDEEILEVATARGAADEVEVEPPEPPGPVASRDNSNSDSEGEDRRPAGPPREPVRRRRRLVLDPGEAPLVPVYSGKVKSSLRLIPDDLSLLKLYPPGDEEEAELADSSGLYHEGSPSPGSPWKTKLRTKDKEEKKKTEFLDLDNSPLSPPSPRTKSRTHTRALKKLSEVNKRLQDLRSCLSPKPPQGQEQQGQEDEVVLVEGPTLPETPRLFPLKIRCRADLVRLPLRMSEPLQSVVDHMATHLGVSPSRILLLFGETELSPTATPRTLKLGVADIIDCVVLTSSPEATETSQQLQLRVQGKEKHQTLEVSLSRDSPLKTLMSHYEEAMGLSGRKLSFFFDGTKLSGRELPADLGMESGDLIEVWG
Sequence of UniProt P52701 (P52701 whole entry, looked up): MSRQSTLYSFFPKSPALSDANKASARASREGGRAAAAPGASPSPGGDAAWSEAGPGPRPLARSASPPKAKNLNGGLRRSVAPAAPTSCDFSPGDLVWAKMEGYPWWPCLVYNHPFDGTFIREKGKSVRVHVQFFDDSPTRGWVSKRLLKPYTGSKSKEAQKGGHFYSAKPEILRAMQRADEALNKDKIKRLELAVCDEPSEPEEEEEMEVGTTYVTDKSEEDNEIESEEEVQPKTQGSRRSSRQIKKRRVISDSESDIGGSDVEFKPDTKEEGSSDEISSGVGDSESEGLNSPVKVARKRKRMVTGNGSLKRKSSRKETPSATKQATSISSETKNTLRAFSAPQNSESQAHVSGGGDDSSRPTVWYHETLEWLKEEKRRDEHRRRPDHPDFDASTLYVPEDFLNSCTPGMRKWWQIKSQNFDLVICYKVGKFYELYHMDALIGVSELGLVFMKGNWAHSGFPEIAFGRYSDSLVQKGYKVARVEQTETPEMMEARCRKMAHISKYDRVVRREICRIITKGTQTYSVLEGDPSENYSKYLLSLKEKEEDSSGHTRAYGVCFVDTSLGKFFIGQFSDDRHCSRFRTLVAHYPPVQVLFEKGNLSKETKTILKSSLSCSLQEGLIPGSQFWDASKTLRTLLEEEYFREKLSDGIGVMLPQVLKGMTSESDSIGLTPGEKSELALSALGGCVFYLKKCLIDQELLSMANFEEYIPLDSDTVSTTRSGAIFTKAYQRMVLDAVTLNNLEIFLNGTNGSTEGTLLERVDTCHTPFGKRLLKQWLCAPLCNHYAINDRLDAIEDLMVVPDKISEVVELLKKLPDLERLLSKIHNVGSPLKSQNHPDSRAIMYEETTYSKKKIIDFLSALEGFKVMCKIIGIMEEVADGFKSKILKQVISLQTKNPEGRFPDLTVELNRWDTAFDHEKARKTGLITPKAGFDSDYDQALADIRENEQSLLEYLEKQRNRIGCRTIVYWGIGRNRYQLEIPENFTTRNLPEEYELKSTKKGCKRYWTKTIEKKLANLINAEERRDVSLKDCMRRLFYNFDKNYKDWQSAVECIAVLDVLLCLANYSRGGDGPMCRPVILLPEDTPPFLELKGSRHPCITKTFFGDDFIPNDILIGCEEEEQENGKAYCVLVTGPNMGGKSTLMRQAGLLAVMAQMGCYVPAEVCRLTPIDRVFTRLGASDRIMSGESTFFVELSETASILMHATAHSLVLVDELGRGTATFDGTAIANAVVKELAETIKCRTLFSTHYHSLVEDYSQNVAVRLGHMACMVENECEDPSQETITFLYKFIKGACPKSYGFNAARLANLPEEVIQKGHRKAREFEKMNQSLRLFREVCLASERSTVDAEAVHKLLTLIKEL
Sequence of UniProt Q9BS92 (Q9BS92 whole entry, looked up): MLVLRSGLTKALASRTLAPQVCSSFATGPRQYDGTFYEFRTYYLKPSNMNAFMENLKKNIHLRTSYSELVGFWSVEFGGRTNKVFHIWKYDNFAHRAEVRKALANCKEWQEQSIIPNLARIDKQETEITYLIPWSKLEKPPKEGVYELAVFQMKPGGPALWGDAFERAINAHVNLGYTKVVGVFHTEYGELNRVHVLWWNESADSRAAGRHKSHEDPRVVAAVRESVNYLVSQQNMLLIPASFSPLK

Target | log2 fold change (saracatinib) | log2 fold change (sotrastaurin) | log2 fold change (alvocidib) | log2 fold change (Tubastatin A) | log2 fold change [1] | log2 fold change (defactinib) | log2 fold change (rucaparib) | log2 fold change [2] | log2 fold change (encorafenib) | log2 fold change [3] | log2 fold change [4] | log2 fold change (filanesib) | log2 fold change (zotarolimus) | log2 fold change (idasanutlin) | log2 fold change (alisertib) | log2 fold change [5] | log2 fold change (gefitinib) | log2 fold change [6] | log2 fold change (lapatinib) | log2 fold change (pictilisib)
MSH2 (UniProt P43246) | -0.006 | -0.072 | -0.111 | 0.041 | 0.065 | -0.153 | -0.06 | 0.031 | 0.062 | -0.037 | 0.072 | 0 | 0.057 | -0.019 | -0.018 | 0.024 | 0.007 | -0.026 | -0.021 | 0.144
NPC1 (UniProt O15118) | 0.077 | 0.007 | 0.041 | -0.045 | 0.02 | 0.01 | -0.147 | -0.049 | -0.012 | -0.006 | 0.04 | -0.12 | -0.038 | 0.025 | -0.067 | 0.035 | -0.027 | 0.057 | 0.026 | 0
MT-ND1 (UniProt P03886) | 0.1 | -0.005 | -0.071 | 0.123 | -0.025 | -0.068 | -0.041 | -0.11 | 0.017 | -0.058 | -0.051 | 0.053 | 0.131 | -0.141 | -0.015 | -0.152 | 0.1 | 0.051 | -0.113 | 
MRPS21 (UniProt P82921) | -0.193 | 0.036 | -0.095 | -0.056 | 0.038 | -0.075 | -0.016 | 0.127 | 0.045 | -0.075 | 0.007 | 0.032 | 0.026 | -0.293 | 0.043 | -0.053 | 0.019 | 0.021 | 0.261 | 
NFATC2IP (UniProt Q8NCF5) | 0.065 | -0.033 | -0.107 | 0.012 | 0.067 | -0.122 | 0 | 0.005 | 0.075 | -0.017 | -0.008 | -0.015 | -0.021 | -0.141 | 0.01 | 0.026 | 0 | 0.056 | 0.029 | 0.098
NIPSNAP3B (UniProt Q9BS92) | 0.122 | 0.066 | -0.029 | 0.01 | 0.112 | -0.026 | 0.31 (active) | -0.088 | -0.289 | 0.008 | -0.033 | -0.168 | 0.013 | 0.046 | -0.046 | -0.071 | -0.138 | 0.009 | -0.09 | 0.002
MSH6 (UniProt P52701) | -0.142 | -0.278 | -0.255 | 0.127 | -0.049 | -0.379 | -0.014 | 0.102 | 0.141 | -0.098 | 0.09 | -0.154 | 0.088 | -0.003 | 0.75 | -0.017 | 0.068 | -0.04 | 0.008 | -0.026
OSBPL8 (UniProt Q9BZF1) | -0.175 | -0.054 | -0.011 | 0.078 | 0.11 | 0.025 | 0.232 | 0.488 (active) | 0.167 | -0.078 | 0.034 | 0.077 | -0.067 | -0.016 | -0.052 | -0.086 | 0.23 | -0.22 | 0.142 | -0.015
